About 83,000 compounds went through this panel and 20% of them were active in at least one assay; those are over-represented in the sample as a whole.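 Results are percent growth after 48 hours of single-concentration exposure. 100 means growth as in untreated cells, lower positive values show inhibition; negative values down to -100 show cell death.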 A number with no mark means an inactive call. Calls of active or inactive are those of the source. The calls were made as follows: active = growth percent below 10; inactive = the rest.
How the values were obtained:
Assay in all cases: NCI-60 one-dose screen, 48 h (100 = growth as untreated, 0 = no growth, -100 = all killed)
Conditions in all cases: 10 µM unless noted
DU-145 prostate = system: DU-145 prostate
K-562 leukemia = system: K-562 leukemia
MALME-3M melanoma = system: MALME-3M melanoma
MDA-MB-231 breast = system: MDA-MB-231 breast
RXF 393 renal = system: RXF 393 renal
SF-268 CNS = system: SF-268 CNS
SF-295 CNS = system: SF-295 CNS
SF-539 CNS = system: SF-539 CNS
M14 melanoma = system: M14 melanoma
HCT-15 colon = system: HCT-15 colon
HT29 colon = system: HT29 colon
SNB-75 CNS = system: SNB-75 CNS
SNB-19 CNS = system: SNB-19 CNS
U251 CNS = system: U251 CNS
PC-3 prostate = system: PC-3 prostate
SK-MEL-5 melanoma = system: SK-MEL-5 melanoma
UACC-62 melanoma = system: UACC-62 melanoma
LOX IMVI melanoma = system: LOX IMVI melanoma
SK-MEL-28 melanoma = system: SK-MEL-28 melanoma

SMILES	growth (DU-145 prostate)	growth (K-562 leukemia)	growth (MALME-3M melanoma)	growth (MDA-MB-231 breast)	growth (RXF 393 renal)	growth (SF-268 CNS)	growth (SF-295 CNS)	growth (SF-539 CNS)	growth (M14 melanoma)	growth (HCT-15 colon)	growth (HT29 colon)	growth (SNB-75 CNS)	growth (SNB-19 CNS)	growth (U251 CNS)	growth (PC-3 prostate)	growth (SK-MEL-5 melanoma)	growth (UACC-62 melanoma)	growth (LOX IMVI melanoma)	growth (SK-MEL-28 melanoma)
O=c1[nH]c(N2CCOCC2)nc2scc(-c3ccccc3)c12	107%	101%	88.8%	108%	97.5%	89.4%	96.5%	94.3%	98.9%	99%	86.8%	84.3%	106%	69.5%	94.6%	98.7%	99.2%	100%	110%
CN1CCN(Cc2ccc(NC(=O)c3[nH]ncc3Nc3ncnc4sc5c(c34)CCCC5)cc2)CC1	-86.7% (active)	-60.6% (active)	-75.4% (active)	-57.8% (active)	-92.9% (active)	-44.3% (active)	-87.9% (active)	-100% (active)	-95.2% (active)	-69.3% (active)	-36.9% (active)	-94.2% (active)	-88.8% (active)	-84.2% (active)	-77.8% (active)	-99.9% (active)	4.67% (active)	-91.7% (active)	-78.9% (active)
CC(C)OP(=O)(CCC(=O)c1c[nH]c2ccccc12)OC(C)C	116%	95.6%	97.2%	106%	114%	101%	104%	97.4%	98.4%	104%	97.2%	82.6%	104%		73.2%	110%	97%	96.2%	121%
CCN1CCN(c2nc(C)cc(N(CCCNc3ccnc4cc(Cl)ccc34)Cc3ccc4c(c3)OCO4)n2)CC1	25%	-10.5% (active)	-81.9% (active)	-32.8% (active)	-73.4% (active)	-6.06% (active)	-76.1% (active)	-86.1% (active)	-87.9% (active)	-32.9% (active)	-26.2% (active)	-53.5% (active)	24.8%	-73.7% (active)	24.7%	-97.6% (active)	-52.9% (active)	-84.4% (active)	-64.1% (active)
COC(=O)CCCNc1c(-c2c(O)c(O)cc3c(O)c(-c4c(C)cc5c(-c6nc7ccccn7c6NCCCC(=O)OC)c(O)c(O)cc5c4O)c(C)cc23)nc2ccccn12	29.6%	11%	39.9%	56.1%	32.9%	25.3%	26.4%	2.01% (active)	60.3%	76.9%	48.8%	19.9%	21.4%	14%	52.7%	76.2%	41.4%	18%	39.7%
Cc1nn(-c2nc3ccccc3[nH]2)c2c1C(c1ccc(OCc3ccc(F)cc3)cc1)CC(=O)N2 (stereo unspecified)	96%	87.6%	81.3%	42.8%		46.7%	19%	56.7%	58.5%	41.5%	70.1%	48.3%	64.9%	41.6%	43.8%	68.3%	61.3%	28%	
c1ccc2c(c1)CCN(NCCN1CCCC1)C2	110%	92.2%	101%	87%	99.9%	96.6%	98%	97.7%	93%	105%	101%	70.9%	107%	94.3%	64.6%	104%	98.6%	90.1%	109%
CC(C)=CCc1cc2c(cc1O)C1=C(C(=O)C3=C(C1=O)S(=O)(=O)CCN3)C(C=C(C)C)O2 (stereo unspecified)	-97.1% (active)	0.919% (active)	-96.1% (active)	1.47% (active)	-76.2% (active)	-0.0427% (active)	-65.9% (active)	-100% (active)	-89.1% (active)	-11.5% (active)	-30.5% (active)	-81.1% (active)	-91.1% (active)	-81.3% (active)	10.2%	-99.5% (active)	-32.3% (active)	-65.8% (active)	-75.9% (active)
Cc1cc2c(-c3nc4ccccn4c3NC3CCCCC3)c(O)c(O)cc2c(O)c1-c1c(C)cc2c(-c3nc4ccccn4c3NC3CCCCC3)c(O)c(O)cc2c1O	32.3%	10.2%	42.5%	26.5%	39%	38.2%	16.6%	16.9%	16.5%	19.9%	25.7%	28%	25.3%	19.8%	18.4%	23.9%	-1.66% (active)	27.4%	38.9%
CCN1CCN(c2cc(C)nc(N(CCCNc3ccnc4cc(Cl)ccc34)Cc3ccc4c(c3)OCO4)n2)CC1	20.1%	-30.4% (active)	-82.2% (active)	-29.5% (active)	-59% (active)	-0.704% (active)	-70% (active)	-88.6% (active)	-82.2% (active)	1.33% (active)	-12.2% (active)	-15% (active)	16.3%		15.8%	-95.7% (active)	-47.8% (active)	-75% (active)	-73.6% (active)

Source: PubChem BioAssay (NCI)
